Bioassay records deposited in PubChem by several laboratories.
FBA Mtb inh = Mtb fructose-bisphosphate aldolase inhibition; P9WQA3; purified M. tuberculosis FBA, fluorescence read-out; inhibition, % at 1 µM; 2.3% of 360,000 active; AID 588726; in the data active = inhibition above about 27%;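 note: 0% = vehicle and 100% = reference inhibitor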
Target sequence (P9WQA3 whole entry, looked up): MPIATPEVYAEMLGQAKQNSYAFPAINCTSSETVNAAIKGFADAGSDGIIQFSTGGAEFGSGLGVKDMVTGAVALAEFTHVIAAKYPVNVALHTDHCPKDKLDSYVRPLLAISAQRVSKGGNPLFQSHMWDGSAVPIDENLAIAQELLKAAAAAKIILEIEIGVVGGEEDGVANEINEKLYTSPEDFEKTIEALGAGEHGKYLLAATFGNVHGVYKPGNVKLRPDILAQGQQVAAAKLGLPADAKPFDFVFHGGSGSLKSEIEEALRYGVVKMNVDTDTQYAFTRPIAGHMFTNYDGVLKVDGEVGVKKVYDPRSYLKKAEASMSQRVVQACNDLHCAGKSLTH
CCHFV vOTU inh = blocks the CCHF virus ovarian tumor domain protease. inhibition, % at 11.5 µM. 0.55% of 370,000 active. AID 651958. CCHFV vOTU protease, Pep-AMC fluorescence; note: 0% = vehicle wells with enzyme and 100% = no enzyme wells
3CLpro inhibitor = SARS-CoV 3CLpro protease inhibition. P0C6X7. recombinant SARS-CoV 3CLpro, quenched FRET peptide cleavage. inhibition, % at 6 µM. 0.14% of 290,000 active. AID 1706; in the data active = inhibition above about 12%
VHR inh abs = DUSP3 (human) phosphatase inhibition. P51452. recombinant VHR phosphatase, pNPP absorbance. inhibition, % at 13.3 µM. 0.52% of 290,000 active; in the data active = inhibition above about 50%
Target sequence (P51452 whole entry, looked up): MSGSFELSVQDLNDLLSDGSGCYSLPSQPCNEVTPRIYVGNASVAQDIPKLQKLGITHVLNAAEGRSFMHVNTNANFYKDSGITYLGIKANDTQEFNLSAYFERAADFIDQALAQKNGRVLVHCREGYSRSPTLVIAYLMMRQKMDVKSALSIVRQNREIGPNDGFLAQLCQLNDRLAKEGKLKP
GDH-TPI counter = counter-screen for M. tuberculosis FBA inhibitors: GDH-TPI coupled enzymes. GDH-TPI coupled enzyme counterscreen, NADH absorbance. AID 588335. 1.2% of 360,000 active. inhibition, % at 4.8 µM;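 note: 0% = DMSO wells and 100% = wells lacking the enzyme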
RecA intein inh = inhibitors of M. tuberculosis RecA intein splicing; P9WHJ3; cell-free RecA intein splicing, fluorescence; inhibition, % (test concentration not listed); 0.75% of 290,000 active; AID 2221; in the data active = inhibition above about 30%;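 note: 0% = vehicle wells and 100% = reference inhibitor control wells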
Active calls of the source: *; i = inactive; / = no result shown; + = active, no number. Shown are actives, neighbours in structure and some others; about 4.7% of the full set was active somewhere. Cut-off read from the data, not from the text of the source, unless noted: active = inhibition above about 30%; inactive = the rest.

SMILES | FBA Mtb inh | CCHFV vOTU inh | 3CLpro inhibitor | VHR inh abs | GDH-TPI counter | RecA intein inh
CCc1ccc2c(CN3CCN(Cc4ccccc4)CC3)cc(=O)oc2c1 | 2 | 3 | -4 | 11 | 5 | 2
N#C/C(=C(\O)c1cc(Cl)sc1Cl)c1nc2ccccc2[nH]1 | 0 | 6 | 4 | 14 | 39* | -8
COc1ccccc1CNC(=O)C1CCN(S(=O)(=O)c2ccc(-n3cnnn3)cc2)CC1 | 0 | 17 | 0 | 7 | 3 | -2
CC1(C)CC(NC(=O)COc2cc3oc(=O)c4c(c3cc2Cl)CCC4)CC(C)(C)N1 | 7 | 17 | -1 | 10 | 22 | -3
COc1cc(C2Nc3ccc4ccccc4c3C3=C2C(=O)CC(C)(C)C3)ccc1OCC(=O)O (stereo unspecified) | 121* | -205 | -2 | 14 | 2 | -152
Cc1cc(/C=C(\C#N)C(=O)NCc2ccccc2)c(C)[nH]1 | -2 | 2 | / | / | 31* | /
CC(C)(C)c1nnc(N/N=C/c2ccccc2)n(N)c1=O | -1 | -11 | 1 | 0 | 21 | -2
O=C(O)c1ccn(CSc2cc(Cl)ccc2Cl)n1 | -2 | -5 | / | / | -3 | /
Cc1ccc(C)c(/C(O)=C2\C(=O)C(=O)N(Cc3cccnc3)C2c2cccnc2)c1 (stereo unspecified) | -16 | 10 | 0 | 11 | 37* | 2
O=C1CCCN1CCCNCCCn1cnc2c(OCc3ccccc3)ncnc21 | -2 | -6 | / | / | -1 | /
O=C(c1cccc(-c2ccccc2)c1)N1CC[C@@H](N2CCC(O)CC2)[C@H](O)C1 | -1 | -2 | -6 | 51* | -1 | 0
Oc1cccc(-c2ccc3nccn3c2)c1 | 13 | 7 | / | / | 8 | /
CC(=O)N(Cc1ccc(F)cc1)c1cccc(C)c1C | -1 | 0 | 0 | 2 | 6 | -1
COc1ccc(C2CC(c3ccccc3F)=NN2c2ccc(S(N)(=O)=O)cc2)cc1 (stereo unspecified) | 156* | -97 | / | / | -9 | /
Cc1cc(/C=C(\C#N)C(=O)NCc2ccco2)c(C)n1C1CCCC1 | 2 | -2 | 1 | 35 | -2 | 0
Cc1c(Cl)cccc1NC(=O)CSCc1cc(=O)[nH][nH]1 | -7 | 9 | 8 | -8 | 1 | 85*
O=C1C=C(Nc2ccc(F)cc2)c2ccccc2C1=O | 1 | 22 | / | / | 7 | /
COc1ccc(Cn2c(N)c(C(=O)NCc3ccco3)c3nc4ccccc4nc32)cc1OC | 3 | 1 | 5 | 4 | 18 | /
Cc1cccc(NC(=O)c2cc(S(=O)(=O)N3CCCCC3)c[nH]2)c1 | 2 | 4 | / | / | 6 | /
COc1ccc2oc(=O)c(C(=O)N3CCN(c4ccccc4)CC3)cc2c1 | 2 | 1 | 6 | 25 | 14 | -14
CCCN(CC1CC1)C(=O)CN1C(=O)C2CCCCN2C(=O)c2ccccc21 (stereo unspecified) | / | 1 | / | / | / | /
Cc1nc2scc(C)n2c(=O)c1S(=O)(=O)NCCc1ccccc1 | 22 | 3 | -4 | 12 | 20 | 0
Cc1ccccc1S(=O)(=O)/N=C(/Nc1nc2ccccc2s1)c1ccccc1 | 3 | 8 | / | / | 44* | /
O=C(c1ccc(F)cc1)N1CCC2(CC1)NCCc1[nH]cnc12 | -2 | 12 | -2 | 56* | 4 | -2
CCOc1ccc(-c2cncc3nccn23)cc1 | + | -279 | / | / | 6 | /
SMILES | FBA Mtb inh | CCHFV vOTU inh | 3CLpro inhibitor | VHR inh abs | GDH-TPI counter | RecA intein inh
Cc1ccc(NC(=O)C2CCN(c3ncccn3)CC2)cc1C | / | -7 | / | / | / | /
N#C/C(=C\c1ccc(O)c([N+](=O)[O-])c1)C(=O)NCc1ccccc1 | -12 | 25 | 1 | 12 | 44* | 4
Cc1c(C)c2cc(Cl)c(OCC(=O)N3C[C@H]4C[C@@H](C3)c3cccc(=O)n3C4)cc2oc1=O | 9 | -5 | -2 | 4 | 10 | 17
O=C(NCC1CCOCC1)C1Cc2c(-c3ccccc3Oc3ccccc3)ccnc2O1 (stereo unspecified) | -1 | 4 | / | / | -7 | /
COc1cc(/C=N/NC(=O)CCC(=O)Nc2ccc(C)cc2)ccc1O | -2 | 2 | 0 | 52* | 9 | -6
CCN(Cc1ccccc1)c1ccc(/C=N/NS(=O)(=O)c2ccc(C)c([N+](=O)[O-])c2)cc1 | -4 | 15 | -2 | -5 | 32* | 4
CN(CC(=O)NC(=O)NC1CCCCC1)CC(=O)Nc1ccc(OC(F)(F)F)cc1 | -2 | 17 | / | / | -6 | /
Cc1ccc(OCCNC(=O)[C@@H](Cc2ccccc2)NC(=O)[C@H]2O[C@@H](n3ccc(=O)[nH]c3=O)[C@H](O)[C@@H]2O)cc1C | / | 9 | / | / | / | /
CCN1CCN(c2cc(C)c3cc(NC(=O)c4cc(OC)cc(OC)c4)ccc3n2)CC1 | 3 | -9 | -8 | -4 | 34* | 0
Cc1cc(-c2ccc(/C=N/n3cnnc3)o2)c(C)c([N+](=O)[O-])c1 | 0 | -2 | -1 | -24 | 24 | 4
CC(C)c1ccc(NC(=O)C2Cc3c(-c4ccccc4Oc4ccccc4)ccnc3O2)cc1 (stereo unspecified) | 4 | 27 | / | / | 15 | /
CC1CCN(CCCNC(=O)c2coc3nc4ccccc4nc23)CC1 | + | -172 | 6 | 17 | 8 | -20
Cc1ccc([C@H]2C(C(=O)O)=CC[C@@H](c3ccc(Cl)cc3)N2S(=O)(=O)c2ccccc2C)cc1 | -1 | / | / | / | 0 | /
O=c1cc2c(=O)oc3cc(O)c(O)oc3c2c(O)c1O | 3 | 1 | 0 | 112* | 1 | -9
COc1ccc(COC(=O)N/N=C(\C)CC(=O)Nc2ccc(Cl)cn2)cc1 | 4 | 10 | 0 | 17 | 6 | 45*
C=CCn1c(N)cc(=O)nc1SC(C)C(=O)Nc1ccc(C(=O)OCC)cc1 (stereo unspecified) | 0 | -9 | 1 | 21 | 9 | 1
N#CC1=C(N)Oc2n[nH]c(-c3cccnc3)c2C1c1ccc([N+](=O)[O-])o1 (stereo unspecified) | -6 | -5 | 0 | 23 | 1 | 29
C=CCNC(=O)N1CCC(n2nccc2NC(=O)CCCc2ccccc2)CC1 | 4 | -6 | -1 | 56* | -1 | 2
C[C@@H]1[C@@H](O)C[C@@]2(CC(=O)c3ccccc3O2)O[C@H]1c1ccccc1 | / | -5 | / | / | / | /
COc1ccccc1N=c1oc2cc(O)ccc2cc1C(N)=O | + | -215 | 4 | 11 | -1 | i
COc1ccccc1CNS(=O)(=O)c1c(C)nc2sccn2c1=O | 5 | -1 | 0 | 6 | 14 | -4
CCC(C)Sc1cc(-c2nc3ccc(C)cn3c2NCc2ccccc2)ccc1OC (stereo unspecified) | 64* | -13 | / | / | 10 | 12
OCC1COC(c2ccccc2)=N1 (stereo unspecified) | / | 10 | / | / | / | /
CCOC(=O)CC1C(=O)NCCN1C(=O)c1cc2c(=O)n3cccc(C)c3nc2s1 (stereo unspecified) | 162* | -149 | -4 | 21 | 12 | -40
